# HCV NS3h FP = blocks HCV NS3 helicase binding to DNA. AID 687043. 1.6% of 16,000 active. NS3h Cy5-dT15 DNA binding, fluorescence polarization. inhibition, % at 100 µM;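 active means inhibition above the average over every tested compound plus 3 SD, cut at about 40% in these data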
# Cy5 interf NS3h = enhances or quenches Cy5 fluorescence in NS3h assay | fluorescence interference ratio at 100 µM | Cy5-dT15 DNA with NS3h, fluorescence interference; actives lie on both sides; signal over control mean, under 1 quenches | 6% of 16,000 active;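 active means compound fluorescence over control fluorescence at most 0.8, a quencher, or at least a set upper limit, an enhancer; inactive means ratio between 0.8 and the set upper limit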
# The depositor's hits bear a star. Sampled rows, rich in hits. Any-hit rate of the full collection: about 6.8%.
SMILES,HCV NS3h FP,Cy5 interf NS3h
COc1ccc(-n2nc3cc(C)c(NC(=O)COc4ccc([N+](=O)[O-])cc4)cc3n2)cc1,-1,1
Cc1nc(Nc2nc(O)cc(=O)[nH]2)nc2c(C)cccc12,-4,0.64*
Cc1c(Br)c([N+](=O)[O-])nn1CC(=O)N1CCc2ccccc2C1,12,0.56*
COc1ccc(CNC(=O)CSc2nc3ccccc3s2)cc1,7,0.98
CC(=O)Nc1ccc(NC(=O)c2ccccc2OC(F)F)cc1,6,0.77*
O=C(c1cc2n(n1)C(C(F)(F)F)CC(c1ccc(Cl)cc1)N2)N1CCN(c2ccccc2)CC1 (stereo not drawn),24,0.93
Cc1cccc(C(=O)Nc2nc3ccc(Br)cc3s2)c1,7,1.1
O=C(Nc1ccc(Cl)cc1)Nc1nnc(-c2cccs2)s1,14,0.69*
O=C(O)c1ccc(C(=O)NCc2ccccc2)c(C(=O)O)c1,-8,1
CCCOC(=O)c1cccc(NC(=O)/C=C/c2ccc(OC)c(Br)c2)c1,16,1
COc1ccc(Cc2noc(COc3ccc(Cl)cc3)n2)cc1,15,1
COc1cccc(/C=C2/SC(=S)N(CC(=O)O)C2=O)c1O,6,0.98
COc1cc(/C=C2\C(=O)NN(c3ccccc3)C2=O)ccc1OCc1ccccc1F,36,0.56*
Cc1cc(-c2ccc(C=C3C(=O)N(C)C(=O)N(C)C3=O)o2)cc([N+](=O)[O-])c1C,9,1.1
CC(=O)c1ccc(NC(=S)NC(=O)c2cccnc2)cc1,8,1.1
Cc1ccc(-n2nc(C)c(-c3cccc([N+](=O)[O-])c3)c2C)cc1Cl,7,0.65*
CCc1cc(=O)oc2cc(OC/C=C/c3ccccc3)ccc12,12,1
O=C(CC(c1ccccc1)c1ccccc1)Nc1ccc(Cl)cn1,9,0.66*
O=C(Nc1ccc(I)cc1)C1CC=CCC1C(=O)OCC(Cl)=C(Cl)Cl (stereo not drawn),12,0.99
COc1ccc(-c2cc(=O)n3[nH]c(-c4cccc(F)c4)cc3n2)cc1,4,1
O=C1CC(c2ccccc2)CC2=C1C(c1ccc([N+](=O)[O-])cc1)Nc1ccc(C(=O)c3ccccc3)cc1N2 (stereo not drawn),10,1.1
O=C(COc1cccc2ccccc12)NCc1ccccn1,1,0.91
COC(=O)C1=C(C)N(c2ccc(F)cc2)C(=O)/C1=C\c1ccccc1O,17,0.89
O=C(/C=C/c1ccc(F)cc1)Nc1ccccc1[N+](=O)[O-],23,0.99
CC(Sc1nc2ccc(Br)cc2c(=O)n1-c1ccccc1)c1ccccc1 (stereo not drawn),-1,0.94
SMILES,HCV NS3h FP,Cy5 interf NS3h
CS(=O)(=O)N(CC(=O)N(Cc1ccccc1)Cc1ccccc1)c1ccc(Cl)cc1,25,0.68*
COc1cccc(/C=C/C(=O)c2ccc(C)cc2)c1OC,9,0.93
O=C(CN1C(=O)c2ccccc2S1(=O)=O)NC(Nc1ccc(I)cc1)C(Cl)(Cl)Cl (stereo not drawn),9,0.94
O=C(Nc1cccc(Cl)c1)c1ccccc1Br,-2,0.8*
Cc1ccc(N2NC(=O)/C(=C\c3ccc(Br)cc3)C2=O)cc1,19,0.91
Cc1nc2sc3c(c2c(=O)[nH]1)CCC3,2,0.63*
Cc1ccc(SCC(=O)Nc2cccc([N+](=O)[O-])c2)cc1,13,0.95
CCCOc1ccc(/C=C2/C(=O)NN(c3ccccc3)C2=O)cc1OC,4,1
O=C(COc1ccc2c(c1)oc(=O)c1ccccc12)c1ccccc1,-72,1.4*
Cc1cc(Cl)ccc1OCC(=O)Nc1ccc(Cl)cn1,11,1
O=C(NC(=S)N1CCCCCC1)c1cccnc1,5,1
O=C(/C=C/c1ccccc1)Nc1nc2ccc(Br)cc2s1,-6,1.1
CC(=C\c1ccccc1)/C=C1/SC(=O)N(c2ccc(Cl)cc2)C1=O,16,0.78*
COC(=O)c1cc(NC(=O)c2ccc(OCc3ccccc3)cc2)cc(C(=O)OC)c1,-4,0.95
COc1ccc(N(CC(=O)Nc2ccc(Cl)cc2C)S(=O)(=O)c2ccc(C)c([N+](=O)[O-])c2)cc1,20,0.68*
OC1(C#CCN(C2CCCCC2)C2CCCCC2)CCCCC1,3,0.96
COc1ccc(C2(CNC(=O)Cc3ccccc3)CCCCC2)cc1OC,3,1.1
Nc1ccc(Nc2nc(-c3ccc(Br)cc3)cs2)cc1,5,0.78*
CN(C)CCn1c2ccccc2c2nc3ccc([N+](=O)[O-])cc3cc21,-13,0.74*
O=C1c2cc(S(=O)(=O)NCCCO)ccc2-c2ccc(S(=O)(=O)NCCCO)cc21,-5,0.63*
CCOC(=O)C1=C(N)Oc2ccc3ccccc3c2C1c1ccc(C)cc1 (stereo not drawn),11,0.93

# Source: PubChem
